Where “and” joins values, the source holds several entries; their conditions need not be identical. Equal values may be shown once. Calls of active or inactive are those of the source.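 How the source made its calls: active means response relative to DMSO over 150%; inconclusive means yeast strain with under 70 recorded events; inactive means the rest.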
Test: AGP1-GFP expression modulators, hit retest, confirmation, cell-based, flow cytometry, S. cerevisiae, cherry pick set 3 (AID 504334);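 further: median GFP fluorescence per well by flow cytometry over the all cells gate; ratio of sample to mean DMSO control signal so DMSO = 100% not 0%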
Conditions: S. cerevisiae AGP1-GFP strain, 3 h, at 10 µM, hits give high values

| SMILES | percent response vs DMSO |
| --- | --- |
| Cc1ccc(Nc2nc(N)[nH]c(=O)c2N=O)cc1 | 101% (inactive) |
| C[n+]1cccc2cccc([O-])c21 | 98.8% (inactive) |
| CC(=O)Nn1cnc2c(c1=O)C1(CCCC1)Cc1ccccc1-2 | 99.1% (inactive) |
| O=C(O)c1ccc2cccnc2c1O | 99.8% (inactive) |
| Cc1cccc(Nc2cc(=O)[nH]c(=O)[nH]2)c1C | 99.4% (inactive) |
| COc1ccccc1Nc1nc(NCCO)nc(N)c1[N+](=O)[O-] | 99.1% (inactive) |
| N#Cc1c(N)nc(N)nc1Nc1ccc(Br)cc1 | 98.4% (inactive) |
| CCC(C)Nc1nc(N)c([N+](=O)[O-])c(Nc2cc(OC)ccc2OC)n1 (configuration not stated) | 98.8% (inactive) |
| O=C(/C=C/Nc1cccc(O)c1)c1ccccc1 | 102% (inactive) |
| Cc1cc(C)c(NC(=O)CC(=O)c2ccccc2)c(Cl)c1 | 99.4% (inactive) |
| COc1cccc(OCc2cc(C(=O)N3CCN(C)C(c4ccccc4)C3)no2)c1 (configuration not stated) | 101% (inactive) |
| CSc1nc(Nc2ccc(Cl)cc2)c(C#N)c(=O)[nH]1 | 98.4% (inactive) |
| COC(=O)c1cc(=O)c2cccc(OC)c2[nH]1 | 99.4% (inactive) |
| COc1ccccc1-c1cc(C(F)(F)F)nc(S(=O)(=O)CCCC(=O)O)n1 | 110% (inactive) |
| Cc1ccc2nc(-c3ccc(NC(=O)c4cccnc4)cc3)oc2c1 | 93.8% (inactive) |
| COc1ccc(-c2cc(C(F)(F)F)nc(S(C)(=O)=O)n2)cc1OC | 106% (inactive) and 113% (inactive) |
| COc1cccc2c(O)cc(=O)n(C)c12 | 99.1% (inactive) |

— PubChem BioAssay AID504334 (NMMLSC, 2011)
